Measured values from the supplement of paper PMC4954754.
± gives the uncertainty stated by the source.

system: HEK293T-Rex ERSE-FLuc; experiment: ERSE-FLuc reporter activation, triplicate confirmation, relative to 500 nM thapsigargin (% of thapsigargin); higher = stronger ATF6/ERSE reporter activation; conditions: 6.8 µM; 18 h; screen: confirmation
Procedure: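 HEK293T-Rex cells stably expressing the ERSE-firefly luciferase (BiP promoter, ATF6-preferring) or XBP1-splicing Renilla luciferase (IRE1/XBP1s) reporter, 1536-well plates, compound at 6.8 µM for 18 hr at 37 °C; luminescence read […] and expressed as % activation = 100*(compound - median DMSO)/(median 500 nM thapsigargin - median DMSO). Primary screen was single-pass; confirmation screen in triplicate (mean ± SD).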

Structure (SMILES) | ERSE-FLuc reporter activation
COc1ccc(-c2csc(N(CC3CCCO3)C(=O)CCl)n2)cc1 (configuration not stated) | 25.3 ± 4.3
N#Cc1c(NC(=O)c2ccc3ncsc3c2)sc2c1CCC2 | 32.1 ± 2.5
COc1ccccc1-c1cc(C(=O)Nc2cc(C)ccc2O)no1 | 29.1 ± 4
COc1ccc(NC(=O)/C(Cl)=C\c2ccccc2)cc1 | 28.6 ± 2.2
NN1C(=O)/C(=C/c2ccc(O)c(O)c2)SC1=S | 38.3 ± 1
COc1cccc(-c2cc(C(=O)Nc3cc(C)ccc3O)on2)c1 | 34.2 ± 8.4
CCN(CC)c1ccc2cc(-c3nc4ccccc4n3C)c(=O)oc2c1 | 34.2 ± 4.2
O=C1NC(=Nc2ccccc2)S/C1=C/c1ccc(O)c(O)c1 | 38.4 ± 10
O=c1[nH]c(/C=C2\C=Nc3ccccc32)c(O)n1-c1cccc(Cl)c1 | 58.7 ± 9.3
O=[N+]([O-])c1ccc(N/N=C/c2ccccc2O)cc1 | 20.7 ± 2.3
Cc1ccccc1-c1cc(=O)c2cc(Cl)ccc2o1 | 25.5 ± 3.8
O=C(NC1CCCC1)c1cc(-c2cccs2)on1 | 25.7 ± 2.1
CCn1c(/C(C#N)=C/c2ccc(OC)cc2)nc2ccccc21 | 27.2 ± 7.1
CCOc1ccc(/C=C(\C#N)c2[nH]nc(N)c2C#N)cc1OCC | 26.7 ± 5.5
Cc1nn(-c2ccc(F)cc2)c2ncc(C(=O)NCc3ccco3)c(Cl)c12 | 54.5 ± 3.9
CCOc1cc(C2C(C(=O)OC3CCCCC3)=C(C)NC3=C2C(=O)CC(c2ccc(OC)cc2)C3)cc(Br)c1O (configuration not stated) | 27.2 ± 9.1
CCOc1cc(/C=C2/NC(=O)N(c3cccc(Cl)c3)C2=O)ccc1O | 30.5 ± 9.3
O=c1cc(-c2ccc(O)c(O)c2)oc2ccccc12 | 42.2 ± 12
O=C(COC(=O)c1cc(O)c(O)c(O)c1)Nc1ccc(Br)cc1F | 57.9 ± 11

Structure (SMILES) | ERSE-FLuc reporter activation
CN1C(=O)/C(=C\c2ccc(O)c(O)c2)SC1=S | 25.2 ± 1.4
Oc1ccc(-c2cn3ccccc3n2)cc1O | 40 ± 5.6
COc1cccc(C(=O)/C=C/Nc2cc(C)ccc2O)c1 | 116 ± 7.9
Cc1ccc(O)c(NC(=S)NC(=O)/C=C/c2ccco2)c1 | 27 ± 5.2
C=CCNC(=O)c1sc2nc3cc(C)c(C)cc3cc2c1N | 30.2 ± 5.3
O=C(Nc1ccccc1O)c1cc2ccccc2o1 | 33 ± 7.3
O=C(N/N=C/c1cccc(O)c1O)c1ccccn1 | 37.9 ± 9.1
C/C(=N\NC(=O)c1n[nH]c2c1CCCC2)c1ccc2ccccc2c1 | 30.7 ± 2.6
O=C(N/N=C/c1cccc(O)c1O)c1ccccc1I | 25.6 ± 5.4
Cc1ccc(/C=N/NC(=O)c2cccc(Cl)c2)cc1 | 31.9 ± 1.9
OCCNc1nc(Nc2ccc(Cl)cc2)nc2ccccc12 | 67.9 ± 10
COc1ccc(/C=N/NC(=O)c2cccc(F)c2)cc1Br | 35.4 ± 1.5
CCCCCCOc1ccc(/C(C)=N/NC2=NCCN2)cc1[N+](=O)[O-] | 31.3 ± 2.8
Cn1cccc1/C=C1/SC(=Nc2ccccc2)NC1=O | 37.4 ± 1.9
CCc1cc2c(=O)c(-c3ccc4c(c3)OCCO4)coc2cc1OC | 34.7 ± 3.1
Cc1cc(C)c2nc3sc(C(=O)N4CCCCC4)c(N)c3cc2c1 | 32.5 ± 8
O=C(N/N=C/c1ccc(O)c(O)c1)c1cccc(Cl)c1 | 32.8 ± 3.2
O=C(c1ccccc1)c1c(O)ccc2c(C(=O)c3ccccc3)c(O)ccc12 | 39.3 ± 7.9
